# Data: PubChem BioAssay (NCATS)
# Inconclusive results are not listed. Active and inactive are the calls of the source. Unless noted, calls follow the shape of the dose curve; as a rule, active = well fitted curve in the direction sought with a large enough effect; inconclusive = small, poorly fitted or top-dose-only effect, or another doubt; inactive = no such curve, though single readings can be large; an effect the other way counts as inactive or inconclusive.
# Tests used:
# [1] = target: Lysosomal acid glucosylceramidase (Homo sapiens) (UniProt P04062); assay: Glucocerebrosidase-p2 (AID 348; in the data active = potency below about 10 µM; also: potency is read from the fitted curve at half-maximal effect); conditions: purified GBA, blue fluorogenic substrate, 40 min
# In short: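 Normal human glucocerebrosidase (0.2 nM) with blue fluorogenic substrate (80 uM final) in citrate/phosphate pH 5.9 with 10mM sodium taurocholate, 0.01% tween-20; 40 min RT, NaOH/glycine stop; fluorescence Ex 365/Em 440; AC50 from a titration from 0.6 nM upwards.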
# [2] = AP1 Signaling Pathway (AID 357; active = well fitted curve in either direction with a large enough effect, not every such curve was filed as active;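 also: ME-180 reporter cells stimulated with EGF at its EC50 level; % is scaled to controls: 0 for no effect and ±100 for the full control effect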); conditions: ME-180 AP-1-bla reporter, EGF-induced, beta-lactamase ratio, 5 h; at 7.69 µM (top of the series) unless noted
# In short: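 Read-out was the 460nm/530nm emission ratio (excitation 405nm) after CCF4 loading for 2.5 hours at room temperature. Cells carried an AP-1-driven beta-lactamase reporter, were stimulated with EC50 EGF plus compound for 5 hours, and AC50 values came from titrations.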
# [3] = target: Cytochrome P450 1A2 (Homo sapiens) (UniProt P05177); assay: p450-cyp1a2 (AID 410; calls by dose curve; also: potency is read from the fitted curve at half-maximal effect)
# In short: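 O-Demethylation of luciferin 6' methyl ether by human CYP1A2 is monitored as luciferase luminescence. Substrate sits at Km (100uM); enzyme is 20nM. Values are scaled to 57 uM furafylline as maximal inhibition.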
# [4] = NFAT Signaling Pathway (AID 444; active = well fitted curve in either direction with a large enough effect, not every such curve was filed as active;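 also: carbachol stimulus at about its EC50 of 1 µM final; % is scaled to controls: 0 for no effect and ±100 for the full control effect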); conditions: Jurkat NFAT-bla M1, carbachol, beta-lactamase ratio, 5 h; at 7.69 µM (top of the series) unless noted
# In short: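 Read-out: CCF4 FRET ratio (460 nm/530 nm) after 1 h RT dye loading, used for %activity and AC50 from titration series. Cells: Jurkat NFAT-β-lactamase/M1 line, treated with compound plus 1 uM carbachol for 5 h, 37 °C.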
# [5] = Stat Signaling Pathway (AID 446; active = well fitted curve in either direction with a large enough effect, not every such curve was filed as active;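 also: ME-180 cervical cancer cells given 40 pM IL-6 alongside compound; SIE-controlled beta-lactamase reporter measured as 460/530 nm FRET emission ratio; % is scaled to controls: 0 for no effect and ±100 for the full control effect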); conditions: ME-180 (cervical carcinoma) SIE beta-lactamase reporter, IL-6 stimulated, 5 h; at 7.69 µM (top of the series) unless noted
# In short: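 Overnight-plated ME-180 cells bearing a STAT Inducible Element beta-lactamase reporter; 5 h co-exposure to compound and 40 pM IL-6; values normalized to 300 pM IL-6 and 125 nM JAK inhibitor controls.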
# [6] = target: Glucocorticoid receptor (Homo sapiens) (UniProt P04150); assay: GR-GFP Redistribution (AID 450;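 active = compounds whose dose series gives a full or clear partial fitted curve of increased nuclear translocation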; also: potency is read from the fitted curve at half-maximal effect); conditions: U2OS GR-GFP nuclear translocation, laser cytometry, 2 h
# [7] = target: Glucocorticoid receptor (Homo sapiens) (UniProt P04150); assay: GR-EFC Redistribution (AID 451; calls by dose curve; also: potency is read from the fitted curve at half-maximal effect); conditions: CHO-K1 GR-EFC translocation, beta-gal luminescence, 2 h
# In short: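 Translocation of GR-ED fusion to nuclear EA restores b-gal, read by luminescence after 1 h room-temperature detection. Engineered CHO-K1 biosensor cells, 1,000/well, exposed 2 h at 37 C to titrations up to 46 uM final.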
# [8] = target: Mitogen-activated protein kinase 10 (Mus musculus) (UniProt Q61831); assay: JNK3 AlphaScreen Assay (AID 530; active = well fitted curve in either direction with a large enough effect, not every such curve was filed as active;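 also: kinase came from lysate of stimulated human HepG2 cells; signal reports phosphorylation of biotinylated GST-cJun 1-79 at Ser73 with 10 µM ATP; % is scaled to controls: 0 for no effect and ±100 for the full control effect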)
# In short: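 qHTS titrations with 15 min compound pre-incubation before adding ATP (10 uM final). Read-out: AlphaScreen of Ser73-phosphorylated biotin-GST-cJun using HepG2 lysate JNK3 activated by IL-1β and TNFα.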
# [9] = target: 3',5'-cyclic-AMP phosphodiesterase 4B (Homo sapiens) (UniProt Q07343); assay: qHTS Assay for Inhibitors of PDE-IV (AID 607; active = well fitted activation curve with a large enough effect in the main read-out, with a control signal flat, not every such curve was filed as active; also: % of control where 0% means no effect)
# In short: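 Live HEK293 cells with a modified cyclic nucleotide-gated (CNG) channel report intracellular cAMP via membrane-potential dye fluorescence (ex 535/em 590 nm). Endogenous PDE-IV was targeted. Compounds were tested at up to 22.9 uM final; RO 20-1724 100 uM served as control.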
# [10] = target: Cytochrome P450 3A4 (Homo sapiens) (UniProt P08684); assay: qHTS Assay for Activators of Cytochrome P450 3A4 (AID 885); also: nearly all actives have a fitted effect of over 65% in size
# In short: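 Using 20nM recombinant human CYP3A4 in potassium phosphate (200mM), substrate Luciferin-PPXE at 25uM, luminescent luciferin detection followed a 60-min RT NADPH reaction; data scaled to 57 uM ketoconazole.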
# [11] = qHTS Assay for Lipid Storage Modulators (AID 1519; calls by dose curve); conditions: Drosophila S3 cells, BODIPY lipid droplet/cell ratio, laser cytometry, cells loaded with oleic acid; for activity change, negative = inhibition: at 57.5 µM (top of the series)
# In short: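 Cells seeded at 5,000 per well were treated with compounds over a concentration series and loaded with oleic acid (400 uM, as added). Lipid droplet fluorescence (488 nm excitation, 500-530 nm channel) was read by laser-scanning cytometry and normalized to 20 uM Triacsin C.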
# [12] = target: Dual specificity protein kinase CLK4 (Homo sapiens) (UniProt Q9HAZ1); assay: qHTS Assay for Inhibitors of CDC-like Kinase 4 (Kinase-Glo Assay) (AID 1770); also: % is scaled to controls: 0 for no effect and ±100 for the full control effect; nearly all actives have a fitted effect of over 65% in size
# In short: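 Readout: Kinase-Glo luminescence from ATP left after a 4.5 h room-temperature reaction of 25 nM Clk4 with 100 uM RS peptide and 1 uM ATP (final). Buffer: 25 mM Tris pH 7.5, 10 mM MgCl2.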
# [13] = target: Dual specificity protein kinase CLK4 (Homo sapiens) (UniProt Q9HAZ1); assay: qHTS Assay for Inhibitors of CDC-like Kinase 4 (ADP-Glo Assay) (AID 1771); also: % is scaled to controls: 0 for no effect and ±100 for the full control effect; nearly all actives have a fitted effect of over 70% in size
# In short: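 Compounds are pin-transferred onto substrate mix (100 uM RS peptide, 1 uM ATP), then 25 nM Clk4 is added. After 1 hr at room temperature, ADP-Glo reagent runs 45 min, detection reagent 30 min, then luminescence is read.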
# [14] = target: Dual specificity protein kinase CLK4 (Homo sapiens) (UniProt Q9HAZ1); assay: qHTS Assay for Inhibitors of CDC-like Kinase 4 (ADP-FP Assay) (AID 1795);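 also: recombinant human CLK4 phosphorylating RS repeat peptide at 1 µM ATP; % is scaled to controls: 0 for no effect and ±100 for the full control effect; nearly all actives have a fitted effect of over 60% in size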
# In short: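 FP readout: Orange Transcreener ADP2 tracer (4 nM) plus ADP antibody, read after 30 min at room temperature. Kinase step: 6.25 nM Clk4, 100 uM RS peptide, 1 uM ATP, pH 7.5, 1 h.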
# [15] = target: Ubiquitin carboxyl-terminal hydrolase 1 (Homo sapiens) (UniProt O94782); assay: Inhibitors of USP1/UAF1: Pilot qHTS (AID 504865);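 also: rhodamine fluorescence freed from ubiquitin-rhodamine substrate followed over time; top concentration of the series differs between compounds; % is scaled to controls: 0 for no effect and ±100 for the full control effect; nearly all actives have a fitted effect of over 35% in size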
# In short: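 1nM USP1/UAF1 + cpd, 15 min RT; start w/ Ub-Rho 150nM final; kinetic FL 480/540 nm, 6 reads q60 s. Buffer 50mM HEPES pH 7.8, 0.5mM EDTA, 1mM TCEP, 0.01% Tween-20, 0.1 mg/ml BSA.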
# [16] = target: Cytochrome P450 3A4 (Homo sapiens) (UniProt P08684); assay: qHTS Assay for Inhibitors and Substrates of Cytochrome P450 3A4 (AID 884); also: potency is read from the fitted curve at half-maximal effect; nearly all actives have a fitted effect of over 50% in size
# In short: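 Luminescent readout of luciferin produced by CYP3A4 (20 nM) dealkylation of Luciferin-PPXE, 25 uM (its KM). NADPH-driven reaction ran 60 min at RT after 10 min compound preincubation; data scaled to 57 uM ketoconazole as 100% inhibition.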
# [17] = Confirmation and Secondary Assay for Modulators of Hemoglobin Beta Chain Splicing at IVS2 654 locus (AID 910);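 also: HeLa cells stably carrying EGFP split by mutant beta-globin IVS2-654 intron; % of control where 0% means no effect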
# In short: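 Readout: per-well total peak green fluorescence (488 nm ex, 500–520 nm em) from objects 5–250 µm, reflecting correct splicing of an EGFP-654 reporter. Compounds were applied for 2 days at 37 °C to overnight-plated HeLa EGFP-654 cells; controls were DMSO and 500 nM IVS2-654 PNA.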
# [18] = Confirmation and Secondary Assay for Modulators of Hemoglobin Beta Chain Splicing at IVS2 705 locus (AID 930);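 also: HeLa cells stably expressing the EGFP-705 splicing reporter; GFP fluorescence per well restored by corrected splicing of the IVS2-705 intron in EGFP; % of control where 0% means no effect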
# In short: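 HeLa cells stably carrying EGFP interrupted by mutant beta-globin intron 2 (IVS2-705) treated 2 days at 37C with compound; 500 nM antisense PNA as control. Correct splicing read as total peak GFP intensity per well by laser-scanning cytometry.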
# [19] = target: Rap guanine nucleotide exchange factor 3 (Homo sapiens) (UniProt O95398); assay: Confirmatory qHTS for agonist of cAMP-regulated guanine nucleotide exchange factor 3 (EPAC1) (AID 1645881);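 also: EPAC1 catalysed release of BODIPY-GDP from Rap1B seen as fluorescence loss; 100% = effect of cAMP agonist control; nearly all actives have a fitted effect of over 75% in size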
# [20] = target: DNA dC->dU-editing enzyme APOBEC-3G (Homo sapiens) (UniProt Q9HC16); assay: qHTS for inhibitors of Vif-A3G interactions: Validation (AID 588379); also: 0% is about no effect
# In short: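 Yellow fluorescence (Ex 488, Em 500-530) of Vif-coexpressing HeLa A3G-eYFP cells, scanned by Acumen cytometer, reports blocked A3G degradation. Cells plated at 700/well overnight at 37 deg C before compound addition, then a further overnight compound incubation at 37 deg C.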
# [21] = target: Rap guanine nucleotide exchange factor 4 (Homo sapiens) (UniProt Q8WZA2); assay: Confirmatory qHTS for agonist of cAMP-regulated guanine nucleotide exchange factor 4 (EPAC2) (AID 1645884);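 also: nucleotide exchange releases bodipy-GDP from Rap1 and this lowers its fluorescence; % is scaled to controls: 0 for no effect and ±100 for the full control effect; nearly all actives have a fitted effect of over 65% in size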
# [22] = target: Rap guanine nucleotide exchange factor 4 (Homo sapiens) (UniProt Q8WZA2); assay: Confirmatory qHTS for antagonist of cAMP-regulated guanine nucleotide exchange factor 4 (EPAC2) (AID 1645885); also: potency is read from the fitted curve at half-maximal effect; nearly all actives have a fitted effect of over 25% in size
# [23] = measured here: cell count channel max response
# [24] = measured here: lipid channel max response
# Chain of Dual specificity protein kinase CLK4 (Homo sapiens) (Q9HAZ1 whole entry, looked up): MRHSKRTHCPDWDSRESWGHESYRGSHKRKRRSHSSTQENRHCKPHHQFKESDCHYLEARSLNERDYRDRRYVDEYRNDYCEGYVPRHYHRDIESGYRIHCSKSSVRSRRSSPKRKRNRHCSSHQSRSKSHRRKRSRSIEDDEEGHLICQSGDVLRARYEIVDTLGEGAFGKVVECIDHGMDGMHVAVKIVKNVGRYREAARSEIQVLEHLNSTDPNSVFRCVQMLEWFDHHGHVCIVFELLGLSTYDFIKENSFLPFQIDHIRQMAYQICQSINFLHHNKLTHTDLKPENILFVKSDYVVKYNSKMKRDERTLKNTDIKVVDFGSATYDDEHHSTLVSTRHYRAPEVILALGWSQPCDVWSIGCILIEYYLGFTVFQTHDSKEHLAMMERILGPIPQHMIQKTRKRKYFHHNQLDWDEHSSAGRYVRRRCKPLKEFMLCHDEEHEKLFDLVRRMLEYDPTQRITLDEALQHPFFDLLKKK
# Chain of Rap guanine nucleotide exchange factor 3 (Homo sapiens) (O95398 whole entry, looked up): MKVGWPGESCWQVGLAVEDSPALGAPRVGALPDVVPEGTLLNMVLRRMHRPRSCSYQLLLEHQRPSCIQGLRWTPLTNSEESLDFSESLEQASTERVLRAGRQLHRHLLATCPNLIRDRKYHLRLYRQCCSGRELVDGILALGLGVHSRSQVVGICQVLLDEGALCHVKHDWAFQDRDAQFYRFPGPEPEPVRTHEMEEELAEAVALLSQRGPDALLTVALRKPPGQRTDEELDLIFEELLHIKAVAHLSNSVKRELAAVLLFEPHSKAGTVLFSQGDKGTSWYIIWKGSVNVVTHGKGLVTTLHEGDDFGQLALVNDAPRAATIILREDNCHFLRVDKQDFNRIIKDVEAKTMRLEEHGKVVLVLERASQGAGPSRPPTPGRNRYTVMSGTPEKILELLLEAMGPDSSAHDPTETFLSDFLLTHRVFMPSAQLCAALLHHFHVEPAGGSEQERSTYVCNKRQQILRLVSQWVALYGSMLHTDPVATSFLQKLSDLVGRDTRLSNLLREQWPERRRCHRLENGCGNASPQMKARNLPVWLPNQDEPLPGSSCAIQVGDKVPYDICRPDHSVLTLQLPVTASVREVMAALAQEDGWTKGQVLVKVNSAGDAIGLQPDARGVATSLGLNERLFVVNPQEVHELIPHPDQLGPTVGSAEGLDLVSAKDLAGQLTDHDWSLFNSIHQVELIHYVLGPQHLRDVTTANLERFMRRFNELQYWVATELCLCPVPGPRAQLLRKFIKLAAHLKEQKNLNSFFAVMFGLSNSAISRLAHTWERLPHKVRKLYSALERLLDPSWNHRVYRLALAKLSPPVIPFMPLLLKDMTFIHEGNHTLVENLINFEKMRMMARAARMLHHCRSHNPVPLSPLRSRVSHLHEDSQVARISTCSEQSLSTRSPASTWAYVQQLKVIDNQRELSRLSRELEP
# Chain of Rap guanine nucleotide exchange factor 4 (Homo sapiens) (Q8WZA2 whole entry, looked up): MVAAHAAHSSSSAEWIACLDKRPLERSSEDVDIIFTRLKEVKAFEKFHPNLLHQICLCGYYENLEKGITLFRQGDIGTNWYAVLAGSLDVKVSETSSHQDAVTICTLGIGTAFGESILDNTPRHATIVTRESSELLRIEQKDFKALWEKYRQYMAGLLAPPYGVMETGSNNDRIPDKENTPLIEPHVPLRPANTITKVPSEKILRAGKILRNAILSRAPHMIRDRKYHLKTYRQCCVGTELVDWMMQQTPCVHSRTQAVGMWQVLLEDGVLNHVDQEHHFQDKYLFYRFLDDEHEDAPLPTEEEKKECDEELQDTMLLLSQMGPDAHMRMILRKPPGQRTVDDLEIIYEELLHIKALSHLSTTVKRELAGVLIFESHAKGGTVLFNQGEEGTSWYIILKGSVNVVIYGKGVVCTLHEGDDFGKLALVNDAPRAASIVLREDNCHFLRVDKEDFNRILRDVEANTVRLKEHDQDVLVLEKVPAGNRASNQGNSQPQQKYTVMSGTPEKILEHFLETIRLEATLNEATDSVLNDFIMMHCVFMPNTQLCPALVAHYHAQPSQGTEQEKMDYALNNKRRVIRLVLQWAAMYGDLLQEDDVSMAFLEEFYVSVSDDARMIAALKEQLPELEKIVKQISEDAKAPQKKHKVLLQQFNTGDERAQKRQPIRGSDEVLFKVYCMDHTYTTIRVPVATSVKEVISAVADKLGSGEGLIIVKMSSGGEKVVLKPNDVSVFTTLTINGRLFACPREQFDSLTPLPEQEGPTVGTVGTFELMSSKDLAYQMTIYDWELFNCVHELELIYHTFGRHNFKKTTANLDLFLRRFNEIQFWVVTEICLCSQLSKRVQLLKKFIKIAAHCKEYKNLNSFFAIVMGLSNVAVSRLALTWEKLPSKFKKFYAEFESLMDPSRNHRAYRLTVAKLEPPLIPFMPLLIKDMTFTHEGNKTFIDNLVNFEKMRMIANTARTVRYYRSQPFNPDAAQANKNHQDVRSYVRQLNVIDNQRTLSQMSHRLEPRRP
# Chain of Cytochrome P450 3A4 (Homo sapiens) (P08684 whole entry, looked up): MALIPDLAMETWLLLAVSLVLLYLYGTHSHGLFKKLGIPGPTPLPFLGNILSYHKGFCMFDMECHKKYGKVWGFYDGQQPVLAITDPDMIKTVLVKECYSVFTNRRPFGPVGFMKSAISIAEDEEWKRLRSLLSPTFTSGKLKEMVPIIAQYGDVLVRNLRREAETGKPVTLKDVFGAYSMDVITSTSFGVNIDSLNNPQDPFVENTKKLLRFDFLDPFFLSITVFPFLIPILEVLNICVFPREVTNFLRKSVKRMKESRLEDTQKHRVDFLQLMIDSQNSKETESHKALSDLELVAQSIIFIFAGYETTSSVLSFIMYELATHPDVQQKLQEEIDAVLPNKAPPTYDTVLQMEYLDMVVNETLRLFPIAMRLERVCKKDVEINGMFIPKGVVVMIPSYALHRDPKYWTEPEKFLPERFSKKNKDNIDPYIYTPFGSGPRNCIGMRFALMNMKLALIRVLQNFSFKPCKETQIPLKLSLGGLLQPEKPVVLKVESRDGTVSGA
# Chain of Glucocorticoid receptor (Homo sapiens) (P04150 whole entry, looked up, the tested form may be a part): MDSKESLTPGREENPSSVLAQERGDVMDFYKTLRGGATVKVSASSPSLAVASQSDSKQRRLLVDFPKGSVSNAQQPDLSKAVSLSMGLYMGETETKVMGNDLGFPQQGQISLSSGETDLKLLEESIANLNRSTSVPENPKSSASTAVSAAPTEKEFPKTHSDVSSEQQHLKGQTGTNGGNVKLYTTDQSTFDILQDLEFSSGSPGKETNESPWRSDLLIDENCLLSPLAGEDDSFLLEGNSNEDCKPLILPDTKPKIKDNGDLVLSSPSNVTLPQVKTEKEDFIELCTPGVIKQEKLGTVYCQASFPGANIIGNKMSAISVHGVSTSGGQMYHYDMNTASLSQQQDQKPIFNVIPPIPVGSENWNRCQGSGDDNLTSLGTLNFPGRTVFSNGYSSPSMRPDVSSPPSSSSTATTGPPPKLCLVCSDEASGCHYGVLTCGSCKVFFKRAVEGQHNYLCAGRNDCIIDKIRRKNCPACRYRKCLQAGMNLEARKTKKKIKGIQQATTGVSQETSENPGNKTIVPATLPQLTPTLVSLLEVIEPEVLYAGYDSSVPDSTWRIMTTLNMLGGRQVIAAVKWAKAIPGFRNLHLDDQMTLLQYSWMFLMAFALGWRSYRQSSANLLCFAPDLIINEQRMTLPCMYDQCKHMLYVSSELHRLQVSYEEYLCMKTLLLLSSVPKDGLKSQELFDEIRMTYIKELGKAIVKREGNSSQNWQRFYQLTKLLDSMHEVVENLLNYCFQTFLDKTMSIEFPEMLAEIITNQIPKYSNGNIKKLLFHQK
# Chain of Lysosomal acid glucosylceramidase (Homo sapiens) (P04062 whole entry, looked up): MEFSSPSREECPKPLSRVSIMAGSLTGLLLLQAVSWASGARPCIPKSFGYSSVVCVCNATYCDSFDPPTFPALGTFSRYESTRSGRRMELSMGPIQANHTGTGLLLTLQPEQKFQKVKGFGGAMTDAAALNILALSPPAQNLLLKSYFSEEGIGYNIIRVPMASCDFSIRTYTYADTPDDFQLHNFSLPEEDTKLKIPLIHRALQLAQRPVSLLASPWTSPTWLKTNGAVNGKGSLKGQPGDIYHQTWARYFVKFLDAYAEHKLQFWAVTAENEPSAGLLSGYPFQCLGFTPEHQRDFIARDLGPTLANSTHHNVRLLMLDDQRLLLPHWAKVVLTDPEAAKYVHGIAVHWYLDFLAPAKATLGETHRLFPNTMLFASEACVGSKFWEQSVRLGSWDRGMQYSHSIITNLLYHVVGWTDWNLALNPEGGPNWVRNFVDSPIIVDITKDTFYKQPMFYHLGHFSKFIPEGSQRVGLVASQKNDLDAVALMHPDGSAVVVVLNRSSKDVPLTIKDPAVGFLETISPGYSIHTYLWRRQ
# Chain of DNA dC->dU-editing enzyme APOBEC-3G (Homo sapiens) (Q9HC16 whole entry, looked up): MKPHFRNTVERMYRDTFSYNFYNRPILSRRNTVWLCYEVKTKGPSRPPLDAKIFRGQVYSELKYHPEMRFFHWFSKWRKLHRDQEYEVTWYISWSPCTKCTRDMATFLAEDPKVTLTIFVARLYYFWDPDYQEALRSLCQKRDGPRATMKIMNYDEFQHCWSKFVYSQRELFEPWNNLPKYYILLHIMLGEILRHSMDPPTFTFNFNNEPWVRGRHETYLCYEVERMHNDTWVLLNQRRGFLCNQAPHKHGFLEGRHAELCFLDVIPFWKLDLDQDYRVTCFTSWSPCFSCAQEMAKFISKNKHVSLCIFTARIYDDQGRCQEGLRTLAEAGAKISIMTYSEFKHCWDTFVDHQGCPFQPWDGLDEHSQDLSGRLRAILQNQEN
smiles,measurement,setting,value
COc1ccc(-c2nc3cnc(OC)nc3n(-c3ccc(OC)cc3)c2=O)cc1,Potency,[1],> 11.4 µM (inactive)
same,"activity change, negative = inhibition",[2],-4.28% (inactive)
same,Potency,[3],0.316 µM (active)
same,"activity change, negative = inhibition",[4],5.9% (inactive)
same,"activity, negative = inhibition",[5],-4.51% (inactive)
same,Potency,[6],> 9.22 µM (inactive)
same,Potency,[7],> 46 µM (inactive)
same,Potency,[8],inactive
same,Potency,[9],inactive
same,Potency,[10],inactive
same,"activity change, negative = inhibition",[11],-15.7% (inactive)
same,max response,[11]; [23],29.3%
same,max response,[11]; [24],4.55%
same,Potency,[12],inactive
same,Potency,[13],inactive
same,Potency,[14],inactive
same,Potency,[15],inactive
COc1cc(O)c(C(=O)/C=C/c2ccc(OC)c(O)c2)c(OC)c1,Potency,[16],6.31 µM (active)
same,Potency,[10],inactive
same,Potency,[17],inactive
same,outcome,[18],inactive
same,"activity change, negative = inhibition",[11],-24.7% (inactive)
same,max response,[11]; [23],-3.92%
same,max response,[11]; [24],-25.6%
same,Potency,[19],inactive
CC1(C)[C@@H](O)CC[C@]2(C)C3C(=O)C=C4C5C[C@@](C)(C(=O)O)CC[C@]5(C)CC[C@@]4(C)[C@]3(C)CC[C@@H]12 (stereo not given in full),Potency,[10],inactive
same,"activity change, negative = inhibition",[11],2.84% (inactive)
same,max response,[11]; [23],8.09%
same,max response,[11]; [24],11.1%
same,outcome,[20],inactive
same,Potency,[19],inactive
same,Potency,[21],inactive
same,Potency,[22],5.55 µM (active)
Cc1cccc2c3c(ccc12)C1=C(C(=O)C3=O)C(C)CO1 (stereo not given),Potency,[17],inactive
same,outcome,[18],inactive
same,"activity change, negative = inhibition",[11],8.95% (inactive)
same,max response,[11]; [23],9.52%
same,max response,[11]; [24],20.4%
same,Potency,[19],inactive
same,Potency,[21],inactive
